Data taken from the supplement of paper PMC10849652.
Targets with a hit are over-represented here; the source holds about 7,900 in all. About 0.6% of all pairs of compound and target were hits. Values without a mark were called inactive.

What was measured:
Experiment in all cases: log2 fold change, soluble protein after heating vs DMSO (PISA); higher = thermal stabilisation; K562 cells, 10 uM, 30 min; active = over 0.2 and 3.5 SD of the protein, either way, in both replicates (recomputed)
saracatinib = compound: CN1CCN(CCOc2cc(OC3CCOCC3)c3c(Nc4c(Cl)ccc5c4OCO5)ncnc3c2)CC1 [saracatinib]
Method in brief: (§1)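 K562 cells (2×10^6 cells/mL) were treated with 10 μM compound for 30 min, and aliquots were heated for 3 min over 48°C-58°C. Pooled aliquots were extracted in PBS with 0.5% NP-40 at 4°C, and the supernatant after 21,000xg for 90 min was measured by TMTpro 16plex LC-MS/MS with channel sums equalised. Reported thermal stability, relative to control samples and from duplicates, is a log2 fold change.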

sotrastaurin = compound: CN1CCN(c2nc(C3=C(c4c[nH]c5ccccc45)C(=O)NC3=O)c3ccccc3n2)CC1 [sotrastaurin]
Method in brief: as §1

alvocidib = compound: CN1CC[C@H](c2c(O)cc(O)c3c(=O)cc(-c4ccccc4Cl)oc23)[C@H](O)C1 [alvocidib]
Method in brief: as §1

Tubastatin A = compound: CN1CCc2c(c3ccccc3n2Cc2ccc(C(=O)NO)cc2)C1 [Tubastatin A]
Method in brief: as §1

[1] = compound: CNC(=O)C1=CC=CC=C1NC2=NC(=NC=C2Cl)NC3=C(C=C(C=C3)N4CCOCC4)OC
Method in brief: as §1

defactinib = compound: CNC(=O)c1ccc(Nc2ncc(C(F)(F)F)c(NCc3nccnc3N(C)S(C)(=O)=O)n2)cc1 [defactinib]
Method in brief: as §1

rucaparib = compound: CNCc1ccc(-c2[nH]c3cc(F)cc4c3c2CCNC4=O)cc1 [rucaparib]
Method in brief: as §1

[2] = compound: CNc1nc(-c2ccc3c(N)n[nH]c3c2)cc(N2C[C@@H](C(=O)NC3CCCCC3)CC[C@H]2C)n1
Method in brief: as §1

encorafenib = compound: COC(=O)N[C@@H](C)CNc1nccc(-c2cn(C(C)C)nc2-c2cc(Cl)cc(NS(C)(=O)=O)c2F)n1 [encorafenib]
Method in brief: as §1

[3] = compound: COC(=O)[C@H](CCSC)NC(=O)C1=C(C=C(C=C1)NC[C@H](CS)N)C2=CC=CC=C2
Method in brief: as §1

[4] = compound: COC1=CC=C(C=C1)CN2C=CC3=C2C=C(C=C3)C(=O)NO
Method in brief: as §1

filanesib = compound: CON(C)C(=O)N1N=C(c2cc(F)ccc2F)S[C@@]1(CCCN)c1ccccc1 [filanesib]
Method in brief: as §1

zotarolimus = compound: CO[C@H]1C[C@@H]2CC[C@@H](C)[C@@](O)(O2)C(=O)C(=O)N2CCCC[C@H]2C(=O)O[C@H]([C@H](C)C[C@@H]2CC[C@H](n3cnnn3)[C@H](OC)C2)CC(=O)[C@H](C)/C=C(\C)[C@@H](O)[C@@H](OC)C(=O)[C@H](C)C[C@H](C)/C=C/C=C/C=C/1C [zotarolimus]
Method in brief: as §1

idasanutlin = compound: COc1cc(C(=O)O)ccc1NC(=O)[C@@H]1N[C@@H](CC(C)(C)C)[C@](C#N)(c2ccc(Cl)cc2F)[C@H]1c1cccc(Cl)c1F [idasanutlin]
Method in brief: as §1

alisertib = compound: COc1cc(Nc2ncc3c(n2)-c2ccc(Cl)cc2C(c2c(F)cccc2OC)=NC3)ccc1C(=O)O [alisertib]
Method in brief: as §1

[5] = compound: COc1cc2nc(-c3cc(F)ccc3O)nc(N[C@@H]3CNC[C@H]3C(C)(C)O)c2cc1OC
Method in brief: as §1

gefitinib = compound: COc1cc2ncnc(Nc3ccc(F)c(Cl)c3)c2cc1OCCCN1CCOCC1 [gefitinib]
Method in brief: as §1

[6] = compound: COc1cccc2cc(-c3nc([C@H]4CC[C@H](C(=O)O)CC4)n4ncnc(N)c34)[nH]c12
Method in brief: as §1

lapatinib = compound: CS(=O)(=O)CCNCc1ccc(-c2ccc3ncnc(Nc4ccc(OCc5cccc(F)c5)c(Cl)c4)c3c2)o1 [lapatinib]
Method in brief: as §1

pictilisib = compound: CS(=O)(=O)N1CCN(Cc2cc3nc(-c4cccc5[nH]ncc45)nc(N4CCOCC4)c3s2)CC1 [pictilisib]
Method in brief: as §1

Chain of UniProt P06737 (P06737 whole entry, looked up): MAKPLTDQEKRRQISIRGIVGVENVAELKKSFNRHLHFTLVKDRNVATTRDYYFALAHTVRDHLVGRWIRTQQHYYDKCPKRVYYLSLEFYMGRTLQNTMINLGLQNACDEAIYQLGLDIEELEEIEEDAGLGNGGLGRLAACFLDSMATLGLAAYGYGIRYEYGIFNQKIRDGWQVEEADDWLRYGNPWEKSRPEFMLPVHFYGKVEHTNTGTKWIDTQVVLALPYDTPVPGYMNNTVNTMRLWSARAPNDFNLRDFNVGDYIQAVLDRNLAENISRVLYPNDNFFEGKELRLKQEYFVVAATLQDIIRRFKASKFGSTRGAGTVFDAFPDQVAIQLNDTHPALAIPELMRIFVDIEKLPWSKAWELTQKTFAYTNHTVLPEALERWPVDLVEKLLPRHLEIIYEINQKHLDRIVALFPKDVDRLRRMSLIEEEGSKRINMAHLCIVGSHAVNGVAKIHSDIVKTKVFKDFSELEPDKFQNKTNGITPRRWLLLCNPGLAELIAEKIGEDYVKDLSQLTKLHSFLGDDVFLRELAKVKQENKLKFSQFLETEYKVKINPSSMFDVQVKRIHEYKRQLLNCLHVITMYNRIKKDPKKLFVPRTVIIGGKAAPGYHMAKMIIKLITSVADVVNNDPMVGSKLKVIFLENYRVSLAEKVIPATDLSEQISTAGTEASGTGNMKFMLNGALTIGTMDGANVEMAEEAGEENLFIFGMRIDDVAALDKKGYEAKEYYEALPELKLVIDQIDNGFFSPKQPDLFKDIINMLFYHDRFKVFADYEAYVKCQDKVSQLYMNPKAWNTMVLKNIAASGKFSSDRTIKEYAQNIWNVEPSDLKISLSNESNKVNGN
Chain of UniProt Q99541 (Q99541 whole entry, looked up): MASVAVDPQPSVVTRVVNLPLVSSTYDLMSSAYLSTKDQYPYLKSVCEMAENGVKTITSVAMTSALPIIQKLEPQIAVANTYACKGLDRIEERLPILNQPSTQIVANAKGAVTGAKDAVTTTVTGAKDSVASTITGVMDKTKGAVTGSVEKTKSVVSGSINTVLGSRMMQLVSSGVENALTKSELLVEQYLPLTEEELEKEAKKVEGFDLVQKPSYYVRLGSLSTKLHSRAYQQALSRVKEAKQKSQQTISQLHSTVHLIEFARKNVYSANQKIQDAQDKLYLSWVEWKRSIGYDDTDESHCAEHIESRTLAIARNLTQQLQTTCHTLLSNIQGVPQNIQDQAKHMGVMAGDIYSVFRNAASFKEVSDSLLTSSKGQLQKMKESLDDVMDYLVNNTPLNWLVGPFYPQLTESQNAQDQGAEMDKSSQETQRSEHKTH
Chain of UniProt Q16512 (Q16512 whole entry, looked up): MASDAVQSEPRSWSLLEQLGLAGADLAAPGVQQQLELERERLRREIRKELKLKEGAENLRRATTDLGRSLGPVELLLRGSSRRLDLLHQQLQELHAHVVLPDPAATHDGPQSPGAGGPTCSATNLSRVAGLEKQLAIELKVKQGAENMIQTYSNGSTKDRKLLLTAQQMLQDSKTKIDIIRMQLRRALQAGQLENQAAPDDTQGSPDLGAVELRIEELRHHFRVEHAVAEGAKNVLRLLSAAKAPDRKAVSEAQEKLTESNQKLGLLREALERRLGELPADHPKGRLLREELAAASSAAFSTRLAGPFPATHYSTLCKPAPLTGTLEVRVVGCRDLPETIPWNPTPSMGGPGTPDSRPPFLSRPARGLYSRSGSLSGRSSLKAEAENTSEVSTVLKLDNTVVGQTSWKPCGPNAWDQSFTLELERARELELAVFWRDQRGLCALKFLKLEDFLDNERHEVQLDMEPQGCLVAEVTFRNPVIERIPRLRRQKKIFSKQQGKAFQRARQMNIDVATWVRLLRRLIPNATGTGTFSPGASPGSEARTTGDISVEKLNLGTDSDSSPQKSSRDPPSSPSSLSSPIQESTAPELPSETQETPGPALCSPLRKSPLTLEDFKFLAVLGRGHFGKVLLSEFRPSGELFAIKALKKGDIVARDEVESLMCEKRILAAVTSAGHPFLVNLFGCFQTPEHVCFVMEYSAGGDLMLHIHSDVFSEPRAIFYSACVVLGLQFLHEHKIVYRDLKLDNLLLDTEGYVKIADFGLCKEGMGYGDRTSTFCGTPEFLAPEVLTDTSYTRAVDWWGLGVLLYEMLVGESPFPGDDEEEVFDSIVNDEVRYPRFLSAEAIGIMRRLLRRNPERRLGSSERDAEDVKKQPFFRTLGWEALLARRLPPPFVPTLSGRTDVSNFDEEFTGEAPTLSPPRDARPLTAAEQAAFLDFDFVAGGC
Chain of UniProt Q9H814 (Q9H814 whole entry, looked up): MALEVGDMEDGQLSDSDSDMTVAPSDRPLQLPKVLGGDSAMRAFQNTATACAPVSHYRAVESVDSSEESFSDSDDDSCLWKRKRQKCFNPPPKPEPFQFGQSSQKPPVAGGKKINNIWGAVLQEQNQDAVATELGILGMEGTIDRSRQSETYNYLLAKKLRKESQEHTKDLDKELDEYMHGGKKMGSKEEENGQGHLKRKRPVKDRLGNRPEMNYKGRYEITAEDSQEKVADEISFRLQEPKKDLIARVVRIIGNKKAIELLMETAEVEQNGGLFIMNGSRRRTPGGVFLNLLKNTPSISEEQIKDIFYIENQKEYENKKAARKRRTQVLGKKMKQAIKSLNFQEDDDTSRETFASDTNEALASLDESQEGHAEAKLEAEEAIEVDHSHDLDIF
Chain of UniProt P28340 (P28340 whole entry, looked up): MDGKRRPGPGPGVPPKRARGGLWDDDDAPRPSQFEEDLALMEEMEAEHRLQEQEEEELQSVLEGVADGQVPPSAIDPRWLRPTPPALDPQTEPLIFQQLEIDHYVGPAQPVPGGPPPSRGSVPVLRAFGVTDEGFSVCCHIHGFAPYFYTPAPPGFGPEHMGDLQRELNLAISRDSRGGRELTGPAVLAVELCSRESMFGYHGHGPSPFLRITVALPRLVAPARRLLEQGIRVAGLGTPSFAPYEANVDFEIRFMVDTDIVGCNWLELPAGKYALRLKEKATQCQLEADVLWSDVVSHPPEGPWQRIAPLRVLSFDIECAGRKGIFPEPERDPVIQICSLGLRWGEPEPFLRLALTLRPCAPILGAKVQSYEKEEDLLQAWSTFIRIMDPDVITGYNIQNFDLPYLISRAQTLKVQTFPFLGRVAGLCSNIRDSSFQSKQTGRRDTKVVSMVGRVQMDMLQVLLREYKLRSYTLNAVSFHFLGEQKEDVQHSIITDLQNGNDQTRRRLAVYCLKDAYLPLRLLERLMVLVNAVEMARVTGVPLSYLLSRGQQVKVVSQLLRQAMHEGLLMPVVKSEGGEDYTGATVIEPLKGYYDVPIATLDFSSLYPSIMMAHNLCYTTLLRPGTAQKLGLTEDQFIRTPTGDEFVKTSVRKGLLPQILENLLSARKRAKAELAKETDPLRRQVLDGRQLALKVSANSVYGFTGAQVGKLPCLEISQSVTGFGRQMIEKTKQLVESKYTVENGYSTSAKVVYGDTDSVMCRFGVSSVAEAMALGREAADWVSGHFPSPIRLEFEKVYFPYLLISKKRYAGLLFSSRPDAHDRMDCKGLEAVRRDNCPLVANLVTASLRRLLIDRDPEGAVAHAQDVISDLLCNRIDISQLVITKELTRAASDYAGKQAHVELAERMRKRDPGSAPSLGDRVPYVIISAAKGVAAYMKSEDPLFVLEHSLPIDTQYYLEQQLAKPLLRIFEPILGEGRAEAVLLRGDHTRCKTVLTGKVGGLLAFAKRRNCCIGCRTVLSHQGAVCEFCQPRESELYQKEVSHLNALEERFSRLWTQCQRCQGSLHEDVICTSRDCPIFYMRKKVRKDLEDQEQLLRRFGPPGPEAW
Chain of UniProt P50336 (P50336 whole entry, looked up): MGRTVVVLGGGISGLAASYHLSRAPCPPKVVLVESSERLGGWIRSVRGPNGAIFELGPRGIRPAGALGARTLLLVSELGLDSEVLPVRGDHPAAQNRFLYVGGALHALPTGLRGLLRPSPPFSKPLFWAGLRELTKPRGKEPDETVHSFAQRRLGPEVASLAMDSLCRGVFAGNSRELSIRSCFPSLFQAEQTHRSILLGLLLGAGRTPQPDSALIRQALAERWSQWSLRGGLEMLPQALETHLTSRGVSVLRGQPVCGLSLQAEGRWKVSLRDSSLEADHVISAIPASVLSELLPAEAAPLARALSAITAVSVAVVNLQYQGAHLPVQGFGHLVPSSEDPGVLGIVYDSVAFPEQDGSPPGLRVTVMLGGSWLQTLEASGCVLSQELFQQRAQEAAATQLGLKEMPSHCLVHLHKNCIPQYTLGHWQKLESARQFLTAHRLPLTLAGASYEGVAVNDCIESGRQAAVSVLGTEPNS

Row | Target | log2 fold change (saracatinib) | log2 fold change (sotrastaurin) | log2 fold change (alvocidib) | log2 fold change (Tubastatin A) | log2 fold change [1] | log2 fold change (defactinib) | log2 fold change (rucaparib) | log2 fold change [2] | log2 fold change (encorafenib) | log2 fold change [3] | log2 fold change [4] | log2 fold change (filanesib) | log2 fold change (zotarolimus) | log2 fold change (idasanutlin) | log2 fold change (alisertib) | log2 fold change [5] | log2 fold change (gefitinib) | log2 fold change [6] | log2 fold change (lapatinib) | log2 fold change (pictilisib)
1 | PSMD12 (UniProt O00232) | -0.024 | -0.029 | 0.026 | 0.04 | 0.033 | 0.048 | 0.014 | 0.054 | 0.031 | -0.032 | -0.015 | 0.047 | 0.013 | -0.025 | -0.096 | -0.07 | -0.018 | -0.067 | 0.096 | -0.059
2 | PTTG1IP (UniProt P53801) | 0.021 | -0.03 | 0.004 | -0.085 | 0.062 | -0.011 | 0.013 | -0.246 | -0.052 | 0.129 | -0.013 | -0.186 | -0.124 | -0.004 | -0.046 | 0.038 | 0.158 | 0.007 | -0.096 | 0.086
3 | POLA1 (UniProt P09884) | 0.006 | -0.096 | -0.163 | 0.025 | 0.079 | -0.156 | -0.126 | -0.016 | -0.005 | -0.035 | 0.053 | -0.023 | 0.008 | 0.003 | -0.053 | 0.016 | 0.015 | -0.008 | -0.005 | 0.033
4 | PRCP (UniProt P42785) | 0.019 | 0.054 | 0.003 | -0.01 | 0.025 | -0.009 | 0.01 | -0.035 | 0.007 | 0.05 | 0.009 | -0.038 | -0.007 | -0.055 | -0.013 | -0.074 | 0.029 | 0.065 | -0.014 | 0.019
5 | POLR1A (UniProt O95602) | -0.027 | -0.151 | -0.06 | 0.148 | -0.138 | -0.011 | 0.064 | -0.089 | -0.015 | 0.115 | 0.248 | 0.075 | -0.05 | 0.063 | -0.076 | -0.007 | 0.037 | -0.008 | 0.069 | 0.078
6 | POLD1 (UniProt P28340) | 0.018 | -0.052 | -0.121 | 0.055 | -0.01 | -0.115 | -0.004 | -0.004 | 0.131 | -0.029 | 0.025 | -0.038 | 0.007 | 0.024 | -0.042 | -0.006 | 0.007 | 0.047 | 0.01 | 0
7 | PMM2 (UniProt O15305) | -0.025 | 0.062 | 0.006 | -0.031 | -0.183 | 0.022 | 0.018 | -0.02 | -0.006 | 0.058 | -0.054 | -0.014 | -0.01 | 0.011 | 0.009 | 0.071 | 0.016 | 0.034 | -0.088 | -0.113
8 | PYGL (UniProt P06737) | 0.063 | -0.006 | 0.097 | -0.007 | -0.185 | -0.039 | -0.028 | -0.065 | 0.037 | 0.008 | -0.028 | 0.043 | -0.007 | -0.015 | -0.03 | 0.095 | -0.013 | 0.051 | -0.075 | -0.122
9 | PHAX (UniProt Q9H814) | 0.013 | 0.001 | -0.15 | 0.003 | -0.028 | -0.138 | -0.031 | -0.037 | -0.034 | 0.037 | -0.01 | 0.045 | 0.004 | 0.018 | -0.057 | -0.09 | 0.007 | 0.032 | 0.039 | 0.002
10 | PCNT (UniProt O95613) | -0.06 | 0.115 | 0.067 | -0.069 | -0.098 | 0.154 | -0.116 | 0.019 | 0.037 | 0.091 | -0.228 | 0.006 | -0.001 | 0.075 | 0.02 | 0.055 | 0.085 | 0.257 | -0.174 | 0.285
11 | PKN1 isoform 2 (UniProt Q16512) | -0.018 | -0.645 (active) | -0.048 | 0.026 | -0.088 | -0.121 | 0.022 | 0.026 | 0.024 | -0.014 | 0.001 | 0.019 | 0.046 | -0.05 | -0.021 | -0.217 | 0.001 | -0.044 | -0.009 | -0.007
12 | PLIN2 (UniProt Q99541) | -0.033 | -0.243 | 0.01 | 0.015 | 0.026 | -0.006 | -0.012 | -0.001 | 0.002 | 0.047 | -0.014 | -0.44 (active) | -0.041 | -0.107 | 0.058 | -0.891 (active) | 0.003 | 0.028 | -0.093 | 0.023
13 | PRKCA (UniProt P17252) | -0.174 | -0.502 (active) | -0.017 | 0.018 | 0.026 | -0.006 | 0.039 | 0.308 | -0.038 | 0.005 | -0.005 | -0.066 | 0.008 | 0.01 | -0.019 | 0.057 | -0.002 | 0.017 | -0.027 | 0.055
14 | PPOX (UniProt P50336) | -0.087 | 0.02 | -0.049 | -0.045 | 0.534 (active) | -0.07 | -0.059 | 0.274 | -0.018 | -0.01 | 0.324 | -0.226 | 0.352 | 0.574 (active) | 0.033 | -0.178 | 0.116 | 0.021 | 0.471 | 0.475
15 | PC (UniProt P11498) | -0.088 | -0.033 | -0.005 | 0.001 | -0.023 | -0.113 | 0.043 | 0.09 | -0.044 | -0.076 | 0.05 | 0.08 | -0.04 | -0.372 (active) | -0.039 | 0.14 | 0.024 | 0.014 | -0.011 | 0.09
16 | PRKAG1 isoform 3 (UniProt P54619) | -0.016 | 0.04 | -0.062 | 0.01 | -0.184 | -0.081 | -0.005 | -0.026 | 0.026 | -0.014 | -0.02 | -0.036 | 0 | -0.004 | 0.022 | 0.008 | 0.002 | 0.049 | -0.055 | -0.037
